# Assay outcomes (PubChem BioAssay)
# Rows were chosen to be rich in hits. Some 7.9% of all compounds tested hit in one or more screens of this group.
# HCV inhibitor – HCV inhibition; Huh7.5.1 HCVcc-Cre infection, luciferase reporter, 44 h; Potency, µM (series often up to 41.8 µM), for inactives: top-dose activity change, negative = inhibition, most hits filed as inhibitors; actives 3.4% (n = 340,000); AID 651820; active = well fitted inhibition curve with a large enough effect; inconclusive = small, poorly fitted or top-dose-only effect, or another doubt; inactive = no such curve, though single readings can be large or run the other way; also: potency is read from the fitted curve at half-maximal effect
#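 After 44 h co-culture of compound, cells and HCVcc-Cre (~0.5 moi), substrate is added for 15 min at room temperature and luciferase measured over 15 sec. Cells were seeded at 1,000/well and pre-cultured 4 h.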
# Lassa entry inh – Lassa virus entry inhibition | Lassa virus pseudotype entry inhibition, cell reporter | actives 1.2% (n = 300,000) | Potency, µM (highest dose often 37.9 µM), without a hit: at the highest dose activity change, negative = inhibition, usual class: inhibitors; calls by dose curve; tested in HEK293 cells; also: potency is read from the fitted curve at half-maximal effect; nearly all actives have a fitted effect of over 50% in size
# MARV entry inh – blocks Marburg virus binding to or entry into cells. Marburg virus pseudotyped entry inhibition, cell reporter. Potency, µM (highest dose often 37.8 µM), inactives show at the top dose activity change, negative = inhibition, most hits filed as inhibitors. actives 1.8% (n = 300,000). AID 540276; calls by dose curve; tested in HEK293 cells; also: potency is read from the fitted curve at half-maximal effect
# HCMV antiviral – blocks human cytomegalovirus replication | activity change, negative = inhibition, % at 57.5 µM | actives 4.5% (n = 410,000) | AID 1259415 | HFF cells, HCMV-luciferase reporter, 72 h; hits give low values; in the data active = activity change below about -60%; inconclusive = no clear call, values can overlap the other calls; inactive = above about -39%
#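 Two-dose cell screen: HFF monolayers treated with compounds and infected with luciferase-expressing HCMV at 1 PFU/cell, 72 h at 37C, then lysed for luciferase measurement.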
# FMDV inh – blocks foot and mouth disease virus. FMDV antiviral cell-based qHTS. Potency, µM (top dose mostly 57.9 µM), for the others: at the highest dose activity change, negative = inhibition, actives largely listed as inhibitors. actives 1.2% (n = 410,000). AID 1159524; calls by dose curve; tested in HEK293T cells; also: read-out not given here; potency is read from the fitted curve at half-maximal effect; nearly all actives have a fitted effect of over 45% in size
# The depositor's hits bear a star; ? = inconclusive; · = no result shown; + = active, no number; ! = not confirmed by another sample; [ ] = another dose, or the depositor's remark. % is scaled to controls: 0 for no effect and ±100 for the full control effect.
SMILES,HCV inhibitor,Lassa entry inh,MARV entry inh,HCMV antiviral,FMDV inh
CC(C)C1N(S(=O)(=O)c2ccccc2)CCN1S(=O)(=O)c1ccccc1,6%,-1%,-10%,-107*,-10%
O=C(c1cnccn1)N1CCc2ccccc2C1,13%,11%,-2%[46.1 µM],-100*,17%
CN1C(=O)N(CC(=O)N2CCN(c3ccccc3F)CC2)C(=O)C12CCCCC2,5%,·,·,18,-16%
N/C(=N\OC(=O)c1ccc(Cl)c([N+](=O)[O-])c1)c1ccccn1,?,?,3.2µM*,-63*,49%
Cc1ccc(CN2CC(C(=O)Nc3ccc(C)c(S(=O)(=O)N4CCCCC4)c3)CC2=O)cc1 (stereo unspecified),?,?,?,-66*,-11%
C=CCOC(=O)C1=C(C)NC(=S)NC1/C=C/c1ccccc1 (stereo unspecified),?,7%,-13%,-19,?
COc1ccc(/C=C2\N=C(c3ccccc3)N(c3ccc(C(=O)O)cc3)C2=O)cc1OC,19%,-6%,?,-25,-2%
Cc1ccc(OCCCCCN2CCOCC2)cc1,15%,-4%,14%,9,28%
CCOc1cccc2sc(NC(=O)c3ccc(S(=O)(=O)N4CCc5ccccc54)cc3)nc12,·,?,·,30,-5%
Cc1ccc(S(=O)(=O)N2C[C@]3(O)C[C@@H]4C(=O)N(c5ccccc5)C(=O)[C@@H]4C[C@]3(OC(=O)NC3CCCC3)C2)cc1,·,·,·,9,16µM*
Cc1ccc(CN2CCN(C(=O)/C=C/[C@H]3O[C@@H](n4cc(C)c(=O)[nH]c4=O)C[C@@H]3O)CC2)cc1,·,·,·,16,0%
Cc1ccc(S(=O)(=O)N(C)C)cc1NC(=O)CN1CCN(Cc2ccccc2)CC1,26%,-11%,?,-18,-22%
Cc1ccc(NC(=O)N/C=C/c2ccco2)cc1C,0%,-1%,4%,-108*,6%
CC12CCC(=O)C=C1CCC1C2C(O)CC2(C)C(c3csc(N)n3)CCC12 (stereo unspecified),?,-16%[46.1 µM],8.9µM*,-22,?
CCN1C(=O)[C@H]2[C@H]3[C@H](O)[C@H](O)C/C(=N/NC(=O)OCc4ccccc4)[C@@H]3CC[C@@H]2C1=O,·,·,-8%[14.2 µM],·,·
CC(C)C(=O)NC(=S)Nc1ccc(S(=O)(=O)NC2CCCCC2)cc1,-20%,·,·,-25,62%
COc1ccc(CCNc2oc(COc3ccc(Cl)cc3)nc2C#N)cc1OC,·,-17%[46.1 µM],?,-23,32µM*
CCOc1ccc2[nH]c3c(N4CCN(C(=O)c5ccco5)CC4)ncnc3c2c1,-25%,?,?,-31,-20%
Cc1cccc(N(CC(=O)NC2CCCC2)C(=O)c2cc3cc4cccc(C)c4nc3s2)c1C,?,-26%,?,-36,-6%
COc1cc(OC)cc(C(=O)Oc2c(CN3CCOCC3)cc(Cl)c3cccnc23)c1,-27%,?,-16%[46.1 µM],?,10%
CC(=O)N1c2ccc(S(=O)(=O)NCC3CCC(C(=O)Nc4cccc(C)c4)CC3)cc2CC1C (stereo unspecified),·,-13%[46.1 µM],·,38,-17%
CCOC(=O)c1c(N)sc2c(NC(C)=O)cccc12,18µM*,-16%,-5%,-17,0%
COC(=O)c1cccc(NC(=O)/C=C/c2ccc3c(c2)OCO3)c1,?,11µM*,?,-3,-3%
C=C1C(=O)C=C[C@]2(C)C[C@@H]3OC(=O)[C@](C)(O)[C@H]3C[C@@H]12,?,·,·,-98*,28µM*
Cc1cccc(N2CCN(C(=O)c3ccc4c(c3)c(C)c(C)n4C)CC2C)c1 (stereo unspecified),?,25%[46.1 µM],·,+!,1%
SMILES,HCV inhibitor,Lassa entry inh,MARV entry inh,HCMV antiviral,FMDV inh
Cc1cnc(SCc2ccccn2)nc1C1CCCN(C(=O)c2scc3c2CCCC3)C1 (stereo unspecified),·,·,·,·,16µM*
CC(=O)Nc1nc2ccc(S(=O)(=O)N3CCCC3)cc2s1,1%,·,·,-63*,13%
O=C(CCCO)N/N=C/c1ccccc1[N+](=O)[O-],16%,22%,?,?,38%
O=C(NCCC1=CCCCC1)c1ccc([N+](=O)[O-])cc1,7%,?,?,-17,3%
C=CCn1c(SCC(=O)NC2CCCC2)nc2ccccc21,·,·,·,-30,-27%
Cc1ccc(NC(=S)N(Cc2cccs2)Cc2cc3cc(C)ccc3[nH]c2=O)cc1,11%,7.1µM*,4.5µM*,-25,0%
COc1cccc(NC(=O)CCc2nc(-c3ccccc3F)no2)c1,?,16%,5%,5,0%
COc1ccc2[nH]c3c(N4CCc5ccccc5C4)ncnc3c2c1,?,?,0.71µM*,-88*,25µM*
COc1ccc(S(=O)(=O)N(CC(=O)NCc2ccc(C)cc2)c2ccc(Cl)cc2)cc1,·,2%[46.1 µM],1%[46.1 µM],-31,0%
COCCn1c(SCC(=O)NC2CCCC2)nnc1-c1ccco1,9%,2%[46.1 µM],3%[46.1 µM],68,5%
CCCCOc1ccc(-c2nn(-c3ccccc3)cc2C2NC(=O)NC(C)=C2C(=O)OCC)cc1 (stereo unspecified),·,?,?,-39,-12%
CC(/C=C/c1cccc([N+](=O)[O-])c1)=N/NC(=O)c1cccnc1,13%,-11%,-26%,-62*,-7%
Cc1ccc(C(C)C)c(OCCCN(C)Cc2ccccc2)c1,-4%,?,8.2µM*,-27,-7%
C=CCOC(=O)C1=C(C)N=C2SCCC(=O)N2C1/C=C/c1ccccc1 (stereo unspecified),?,·,·,-103*,1%
Cc1ccc(NS(=O)(=O)c2cccc(C(=O)N(C)Cc3cccs3)c2)cc1,-4%,-12%,?,-27,-7%
Cc1ccc(S(=O)(=O)N2CCC(=O)N(CCOC(=O)Nc3cccc(Cl)c3)CC2)cc1,?,-1%,-1%,-64*,9%
C=CCN1CCc2cccc3c2[C@H]1Cc1ccc(O)c(O)c1-3,?,?,?,-20,-14%
COC(=O)c1cc(C)nc2c1C(=O)C(=O)C=C2N1CCOCC1,2.5µM*,?,?,-93*,3.5µM*
COc1ccc(CCC(=O)N2CCc3c([nH]c4ccccc34)C2c2ccc(F)cc2)cc1 (stereo unspecified),·,?,·,-80*,-15%
CCS(=O)(=O)N1CCc2cc(C(=O)Nc3cc([N+](=O)[O-])ccc3C)ccc21,·,0%[46.1 µM],7%[46.1 µM],-9,?
CC(C)(C)NC(=O)CCN(/N=C/c1ccc([N+](=O)[O-])o1)C1=NS(=O)(=O)c2ccccc21,?,-2%,?,-95*,?
C#CCCCO/N=C1\C[C@@H](O)[C@@H](O)[C@@H]2[C@@H]3C(=O)N(C[C@@H]4CCCO4)C(=O)[C@@H]3CC[C@@H]12,·,·,3%[14.2 µM],·,·
N#Cc1ccc(NC(=O)COC(=O)c2cccc(S(=O)(=O)N3CCCC3)c2)cc1,·,·,·,24,-14%
Cc1c(-c2nnc(SCC(=O)Nc3ccccc3F)o2)nnn1-c1ccc(F)cc1,·,-14%[46.1 µM],·,58,30%
Fc1ccccc1N1CCN(c2ncnc3[nH]ncc23)CC1,16µM*,10µM*,5µM*,?,?
O=C1/C(=C\c2ccccc2)C[C@@]2(O)[C@H]3Cc4ccc(O)c5c4[C@@]2(CCN3CC2CC2)[C@@H]1O5,·,·,·,·,22µM*
CCc1ccccc1Nc1nc(N)nc(COC(=O)c2cccn2C)n1,?,?,8.2µM*,-65*,27%
